This passage reports Potency results from PubChem BioAssay AID743266 (National Center for Advancing Translational Sciences (NCATS), 2014).

“And” between values parts separate entries of the source, which are not always exact repeats. Equal entries are not always repeated. The campaign covered roughly 410,000 compounds. About 310 (0.076%) were called active. Where a call stands in place of a potency, no number is given. Inconclusive results (about 2%) are left out. The sample holds actives, similar compounds and a random draw of the others, so the mix is not that of the screen. Calls come from the whole dose curve; as a rule, active = well fitted activation curve with a large enough effect; inconclusive = small, poorly fitted or top-dose-only effect, or another doubt; inactive = no such curve, though single readings can be large or run the other way. Where a structure was tested more than once in an assay, its records may differ in their call.
Potency is the fitted concentration of half-maximal effect.

Parathyroid hormone/parathyroid hormone-related peptide receptor (Homo sapiens), sequence (Q03431 whole entry, looked up): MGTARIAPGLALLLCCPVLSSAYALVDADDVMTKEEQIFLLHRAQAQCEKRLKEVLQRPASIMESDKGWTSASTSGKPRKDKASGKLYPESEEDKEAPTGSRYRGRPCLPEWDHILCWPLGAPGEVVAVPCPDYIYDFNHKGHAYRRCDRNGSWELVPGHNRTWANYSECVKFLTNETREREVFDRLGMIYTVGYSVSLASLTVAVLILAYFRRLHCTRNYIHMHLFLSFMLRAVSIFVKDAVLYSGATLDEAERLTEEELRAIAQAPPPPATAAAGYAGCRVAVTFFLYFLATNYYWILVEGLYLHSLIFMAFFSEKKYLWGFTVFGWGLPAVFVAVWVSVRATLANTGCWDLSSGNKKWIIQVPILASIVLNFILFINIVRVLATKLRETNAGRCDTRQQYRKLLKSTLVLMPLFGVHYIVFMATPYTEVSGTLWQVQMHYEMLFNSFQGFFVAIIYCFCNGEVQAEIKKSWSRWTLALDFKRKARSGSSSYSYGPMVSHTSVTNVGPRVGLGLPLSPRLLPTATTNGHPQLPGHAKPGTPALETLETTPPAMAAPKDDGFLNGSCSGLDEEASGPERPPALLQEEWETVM

The target in this experiment is Parathyroid hormone/parathyroid hormone-related peptide receptor (Homo sapiens) (UniProt Q03431). The experiment in a line: qHTS for PTHR1 Agonists: Primary Screen. Note: nearly all actives have a fitted effect of over 55% in size. Particulars: HEK293 GP2 PTHR1 cells, GloSensor cAMP luminescence, 1 h; series mostly up to 115 µM. The source says:
The goal of the proposed studies is to discover new compounds that act as potent agonists on the parathyroid hormone receptor type-1 (PTHR1). The PTHR1 plays critical roles in maintaining blood calcium and phosphate levels, as well as in controlling bone remodeling. PTHR1 agonists could thus be useful for treating diseases such as hypoparathyroidism and osteoporosis. In the former disease, an agonist drug would help maintain normal blood calcium and phosphate levels under conditions of parathyroid hormone deficiency. In the latter disease, an agonist drug would stimulate new bone formation and thus reduce the risk of fracture, under conditions of bone fragility, as occurs in aging.
To that end, we performed a quantitative high-throughput screening (qHTS) of the Molecular Libraries Probe Centers Network (MLPCN) compound libraries at the NIH Chemical Genomics Center (NCGC) for the parathyroid hormone receptor type-1 (PTHR1) using a unique HEK-293-derived cell line (GP2) that expresses the PTHR1 and a glosensor cAMP reporter construct.
NIH Molecular Libraries Probe Production Centers Network [MLPCN]
NIH Chemical Genomics Center [NCGC]
Assay Submitter (PI): Thomas Gardella, Massachusetts General Hospital
4 microL are dispensed into a 1536-well micro plate to yield 3,000 cells/well. The plates are then incubated overnight, after which 4 microL of 0.5 mM of BIoTium Luciferin plus 0.5 mM IBMX are added. They are then incubated at 37 degree for one hour before 23 nL of compounds are added through pinning and then incubated at 37 degree again for another hour. After the plates are kept at room temperature for 15 min before they are read on the ViewLux to measure luminescence.
For `Cc1nc2ccn(Cc3cccnc3)c(=O)c2cc1C(=O)N1CCN(c2ccccc2F)CC1`, the Potency result was “inactive”.
With `COc1cccc(CNC(=O)C2CCC(CNS(=O)(=O)c3cccs3)CC2)c1` (stereo not given), the Potency entry is “inactive”.
Consider `Cc1cc(C)cc(NC(=O)Cn2c(=O)c3ccccc3n3nncc23)c1`, for which the Potency result was “inactive”.
Regarding `Cc1nc(SCC(=O)Nc2ccc(C(=O)O)cc2)n[nH]1`, the Potency result was “inactive”.
`Cc1c(Cl)cccc1NC(=O)N1CCN(C(=O)c2nsc3ccccc23)CC1`: the Potency result was “inactive”.
To `COc1ccccc1C(=O)NCCn1cc(SCc2ccccc2Cl)c2ccccc21` belongs “inactive”.
For `CCCn1c2ccccc2c2cnn(CC(=O)NCCCN3CCCCC3CC)c(=O)c21` (stereo not given), the Potency result is “inactive”.
With `CCc1nc2c(cnn2-c2ccc(C)cc2)c(=O)n1-c1ccc(C)cc1`, the Potency result is “inactive”.
In the case of `COc1cc(NC(=O)c2nc3ccccc3nc2C)cc(OC)c1OC` it was “inactive”.
For the compound `CCN(C(=O)Cn1c(=O)nc(-c2ccccc2)c2cc(Cl)ccc21)c1cccc(C)c1`, the Potency result was “inactive”.
To `COc1ccc(-n2c(SCC(=O)Nc3ccc(Cl)c(C)c3)nc3n[nH]c(C)c3c2=N)cc1` belongs “inactive”; to `COc1ccc(N2CCN(Cc3nc4c(c(=O)[nH]c(=O)n4C)n3Cc3ccc(Cl)cc3)CC2)cc1`, “inactive”; to `O=C(NCCc1ccccc1)C(=O)NCC(c1ccco1)S(=O)(=O)c1ccccc1` (stereo not given), “inactive”.
Consider `CCOc1ccccc1N(CC)C(=O)Nc1cn(C)c(=O)c2ccccc12`, for which the Potency entry is “inactive”.
In the case of `CCc1nn(CC(=O)N2CCN(c3ccc(Cl)cc3)CC2)c(=O)c2cc3occc3n12` it was “inactive”.
To `CC1=C(c2ccc(C)c(C)c2)S(=O)(=O)NC1=NCc1ccccc1Cl` belongs “inactive”; to `CCCCn1c(SCC(=O)N2CCCC2=O)nc2cc(S(N)(=O)=O)ccc21`, “inactive”; to `Cc1ccc(NC(=O)CSc2nc3c(c(=O)[nH]2)CN(Cc2ccc4c(c2)OCO4)CC3)cc1C`, “inactive”.
To `CCC1CCCCN1CCCNC(=O)c1cc2c(Cl)nc3ccccc3c2s1` (stereo not given) belongs “inactive and 25.1 µM (active)”.
Turning to `CCOC(=O)c1ccccc1NC(=O)c1sc2nc(-c3ccc(F)cc3)cn2c1C`, the Potency result is “inactive”.
`Cc1ccc(C)c(NC(=O)Cn2ccn(-c3ccc(F)cc3)c(=O)c2=O)c1`: the Potency result is “inactive”.
In the case of `CC1CCCN(c2cc3c(cc2F)c(=O)c(S(=O)(=O)c2cccc(Cl)c2)cn3Cc2ccccc2)C1` (stereo not given) it was “inactive”; in that of `CC1CCCN(c2csc3ccc(F)cc3c2=O)C1` (stereo not given), “inactive”.
In the case of `Cc1cccc(N2CCN(C(=O)Cn3ncc4c5ccccc5n(C)c4c3=O)CC2C)c1` (stereo not given), the Potency result is “inactive”.
To `Cn1c(=O)sc2cc(NS(=O)(=O)c3ccc(C(C)(C)C)cc3)ccc21` belongs “inactive”; to `COc1ccc(OCCn2cc(C(=O)C3CCCCC3)c3ccccc32)cc1`, “inactive”.
To `CC1CCN(S(=O)(=O)c2ccc3c(c2)N(CC(=O)NCCc2ccccc2)C(=O)CO3)CC1` belongs “inactive”; to `NS(=O)(=O)c1ccc(CCNC(=O)CCCn2c(SCC(=O)N3CCCC3)nc3ccsc3c2=O)cc1`, 21.6 µM (active); to `Cc1ccc(C)c(N2CCN(S(=O)(=O)c3ccc4c(c3)C(C(C)C)C(=O)N4)CC2)c1` (stereo not given), “inactive”.
To `COc1ccc2c(c1)c(N1CCCC1=O)c(C(=O)Nc1ccc(OC)c(Cl)c1)n2C` belongs “inactive”; to `COc1ccc2c(c1)c(=O)c(C(=O)c1ccccc1)cn2CC(=O)Nc1ccc2c(c1)OCCO2`, “inactive”.
`COc1ccccc1C(=O)Nc1c(C(=O)N(C)Cc2ccccc2)sc2nc(C)c(Cl)c(C)c12`: the Potency entry was “inactive”.
In the case of `Cc1cc(C)cc(NS(=O)(=O)c2ccc(-c3cc(C)no3)s2)c1` it was “inactive”; in that of `CC(C)(C)c1ccc(C(=O)NCC(c2ccco2)S(=O)(=O)c2ccc(F)cc2)cc1` (stereo not given), “inactive”; in that of `COc1ccc(-c2noc(CCC(=O)N(C)c3ccccc3C)n2)cc1`, “inactive”.
To `Cc1ccc(C)c(N2CCN(c3ccc4cc(S(=O)(=O)N5CCC(C)CC5)ccc4n3)CC2)c1` belongs “inactive”; to `Cc1c(C(=O)NCc2ccccc2Br)oc2ccc3c(c12)C(=O)CC(C)(C)O3`, “inactive”.
To `Cc1ccsc1CN(C(=O)c1oc2ccc(Br)cc2c1C)C1CCS(=O)(=O)C1` (stereo not given) belongs “inactive”; to `O=C(CSc1nccn1Cc1ccc(F)cc1)NCc1ccccc1`, “inactive”; to `Cc1ccc(C(=O)Nc2c(C(=O)NC(C)(C)C)oc3ccccc23)cc1`, “inactive”.
Take `Cc1ccccc1NC(=O)Cn1cc(C(=O)c2cccs2)c2ccccc21`: the Potency result was “inactive”.
To `CCc1nc2sc3c(Cl)ncnc3c2c2c1CCCC2` belongs “inactive”; to `COc1ccccc1-c1cc2nc(C)c(CCC(=O)NC3CCCCC3)c(C)n2n1`, “inactive”; to `COc1cccc(-c2n[nH]c3c2C(c2cccc(O)c2)N(C)C3=O)c1` (stereo not given), “inactive”.
In the case of `Cc1cc(C)c(NC(=O)CCc2c(C)nc3c(c(C)nn3C(C)(C)C)c2C)c(C)c1` it was “inactive”; in that of `O=S(=O)(NCCS(=O)(=O)N1CCN(c2ccccc2)CC1)c1ccc(Cl)cc1`, “inactive”; in that of `Cn1c(=O)[nH]c(=O)c2c1nc(NCCc1ccccc1)n2Cc1ccc(F)cc1`, “inactive”.
Regarding `Cc1ccccc1OCCSc1nc2ccc(NC(=O)c3ccco3)cc2s1`, the Potency result is “inactive”.
In the case of `COc1ccc(C)cc1NC(=O)C(=O)NCCc1sc(-c2cccc(C)c2)nc1C` it was “inactive”.
Turning to `CCCc1nn2c(=O)cc(COC(=O)c3ccc(NC(=O)COc4ccc(F)cc4)cc3)nc2s1`, the Potency result is “inactive”.
To `CSc1nn(Cc2cccc(C)c2)c(N)c1S(=O)(=O)c1ccccc1` belongs “inactive”; to `CN1CCN(C(CNC(=O)c2ccccc2F)c2ccc3c(c2)OCO3)CC1` (stereo not given), “inactive”.
To `CCN(CC)c1ccc(NC(=O)Cn2nc3c(cc2=O)CCCC3)c(C)c1` belongs “inactive”; to `O=C(Nc1ccc2nc(SCC(=O)N3CCc4ccccc43)sc2c1)c1ccccc1F`, “inactive”; to `COc1ccc(Cn2ccnc2SCC(=O)Nc2ccc3c(c2)OCO3)cc1`, “inactive”.
For the compound `COc1ccccc1C(=O)OCc1cc(=O)n2nc(-c3cccs3)sc2n1`, the Potency entry was “inactive”.
On to `Cc1ccc(NC(=O)CN2C(=O)CC(C)Sc3ccccc32)c(C)c1` (stereo not given), for which the Potency entry was “inactive”.
Consider `COc1ccc(CNc2nc(-c3ccc(Cl)cc3)cc(C(F)(F)F)n2)cc1`, for which the Potency entry was “inactive”.
To `CCCC12CN3CC(CCC)(CN(C1)C3c1c[nH]c3ccc(OC)cc13)C2=O` (stereo not given) belongs “inactive”; to `CCOc1ccccc1CNC(=O)Nc1cn(CC(C)C)c(=O)c2ccccc12`, “inactive”; to `O=C(NCCCO)c1nn(-c2ccc(Cl)cc2)nc1CO`, “inactive”.
In the case of `Cc1ccc(CNC(=O)CCc2c(C)nc3nc(CNC(=O)OC(C)(C)C)nn3c2C)cc1` it was “inactive”; in that of `CCC(C)c1ccc2oc(-c3ccc(NC(=O)c4cc5ccccc5o4)cc3)nc2c1` (stereo not given), “inactive”.
In the case of `CCCCC(=O)OC1=CN(Cc2ccccc2)S(=O)(=O)c2ccccc21` it was “inactive”; in that of `CCCCN(CC)CCCNC(=O)c1nn(C)c2c1CS(=O)(=O)c1ccccc1-2`, “inactive”; in that of `CCOCCCNC(=O)c1cn(CC)c2ccc(S(=O)(=O)N3CCc4ccccc4C3)cc2c1=O`, “inactive”.
Consider `CCOc1ccc(OCC)c(NS(=O)(=O)c2ccc3[nH]c(=O)ccc3c2)c1`, for which the Potency entry is “inactive”.
To `COc1ccc(-n2nc(C(=O)NCCc3ccc(Cl)cc3)c3c4ccccc4n(C)c3c2=O)cc1Cl` belongs “inactive”; to `CN(C)Cc1c(O)ccc2c(=O)c(-c3ccccc3Cl)coc12`, “inactive”; to `COc1ccc(OC)c(NC(=O)CN2CCCN(Cc3cc(C)ccc3C)S2(=O)=O)c1`, “inactive”.
As for `CCOC(=O)N1CCc2c(sc3c2C(=O)NC(c2ccccc2F)N3)C1` (stereo not given), the Potency result is “inactive”.
To `CCN(CC)S(=O)(=O)c1ccc2c(c1)nc(CN(C)C(=O)Nc1ccc(Cl)cc1)n2C` belongs “inactive”; to `COc1cc(C(=O)NCCS(=O)(=O)N2CCN(c3ccccc3)CC2)cc(OC)c1OC`, “inactive”.
To `CCOC(=O)c1c(NC(=O)Cc2coc3ccc(CC)cc23)sc2c1CCC2` belongs “inactive”; to `O=C(Cn1nc(C(F)(F)F)c2c1CCCC2)Nc1ccc(Cl)cc1`, “inactive”; to `Cc1oc2ccc(O)c(CN3CCCCC3)c2c1C(=O)Nc1cccc(C(F)(F)F)c1`, “inactive”.
Take `CCCCNC(=O)c1cc(-c2ccc(Cl)c(Cl)c2)on1`: the Potency entry is “inactive”.
To `COc1cccc(CNC(=O)CCC(=O)N2CC3CCCN3c3ccccc32)c1` (stereo not given) belongs “inactive”; to `COc1cccc(CNC(=O)C2CCN(S(=O)(=O)c3ccc4c(ccn4C)c3)CC2)c1`, “inactive”; to `Cn1c(COc2ccccc2C(C)(C)C)nc2ccccc21`, “inactive”.
To `Cc1ccc(CCNC(=O)C2CCN(c3nnc(-n4cccc4CNc4ccc(C)cc4)s3)CC2)cc1` belongs “inactive”.
To `NS(=O)(=O)c1ccc(CCNC(=O)CCCCCn2c(=O)[nH]c3ccccc3c2=O)cc1` belongs “inactive”.
As to `O=C(NC1CCCCC1)c1ccc(Cn2c(SCc3ccccc3)nc3cccnc32)cc1`, the Potency entry was “inactive”.
For `CCCN1CCN(CCCNC(=O)Cn2nc(CC)n3c(cc4occc43)c2=O)CC1`, the Potency result was “inactive”.
Regarding `Cc1cc(C)c(NC(=O)CSc2nc3nccnc3c(=O)n2CCc2c[nH]c3ccccc23)c(C)c1`, the Potency entry was “inactive”.
In the case of `CSc1ccc(CCNC(=O)c2cnn(-c3ccccc3)c2-n2cccc2)cc1` it was “inactive”; in that of `CC(=O)N1c2ccc(S(=O)(=O)N3CCCCCC3)cc2CC1C(=O)NCc1ccccc1C` (stereo not given), “inactive”.
As for `CCOC(=O)c1c(C)[nH]c(CCC(=O)NCCCN2CCN(c3cccc(Cl)c3)CC2)c1C`, the Potency entry is “inactive”.
On to `Cc1cccc(N2CCN(c3ccc(C(=O)O)cc3NC(=O)c3ccccc3F)CC2C)c1` (stereo not given), for which the Potency result is “inactive”.
In the case of `CCOC(=O)C1CCN(c2nc3c(S(=O)(=O)c4ccc(CC)cc4)nnn3c3ccc(Cl)cc23)CC1` it was “inactive”.
To `CCC(=O)N1CCc2cc(S(=O)(=O)NC(Cc3ccccc3)C(=O)NCc3ccccc3)ccc21` (stereo not given) belongs “inactive”; to `CCOc1ccc(C2C(C(=O)Nc3ccc(Cl)cc3)=C(C)Nc3nc(C(F)(F)F)nn32)cc1` (stereo not given), “inactive”; to `Cc1ccc(Cn2c(=O)n(-c3ccc(C)cc3)c(=O)c3c2c2cc(C)ccc2n3C)cc1`, “inactive”.
In the case of `Cc1ccn2c(Nc3ccc4c(c3)OCCO4)c(-c3ccc(C)s3)nc2c1` it was “inactive”; in that of `CCOc1ccc(C(=O)c2cn(Cc3ccccc3OC)c3ccc(F)cc3c2=O)cc1`, “inactive”.
